According to PubChem BioAssay (NCI):
The panel holds about 83,000 compounds, 20% with a hit somewhere; the sample as a whole holds those more often.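 For each line, cells grew in 96-well plates with the test compound present at a single concentration for 48 hours.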 Unmarked numbers belong to inactive results. Active and inactive are the calls of the source. The calls were made as follows: active = growth percent below 10; inactive = the rest.

Key:
Test in all cases: NCI-60 one-dose screen, 48 h (100 = growth as untreated, 0 = no growth, -100 = all killed)
Conditions in all cases: 10 µM unless noted
SK-MEL-2 melanoma = tested on: SK-MEL-2 melanoma
EKVX NSCLC = tested on: EKVX NSCLC
SN12C renal = tested on: SN12C renal
UO-31 renal = tested on: UO-31 renal
TK-10 renal = tested on: TK-10 renal
ACHN renal = tested on: ACHN renal
CAKI-1 renal = tested on: CAKI-1 renal
A498 renal = tested on: A498 renal
CCRF-CEM leukemia = tested on: CCRF-CEM leukemia
MOLT-4 leukemia = tested on: MOLT-4 leukemia

SMILES	growth (SK-MEL-2 melanoma)	growth (EKVX NSCLC)	growth (SN12C renal)	growth (UO-31 renal)	growth (TK-10 renal)	growth (ACHN renal)	growth (CAKI-1 renal)	growth (A498 renal)	growth (CCRF-CEM leukemia)	growth (MOLT-4 leukemia)
C[n+]1ccccc1/C=C/c1ccc2cccc(O)c2n1	103%	32%	91.8%	57.9%	109%	102%	57.3%	63.9%	103%	95.2%
CCOC(=O)c1sc2nc(-c3cccc(OC)c3)nc(N3CCOCC3)c2c1C	93.2%	87.7%	87.5%	79.7%	98.1%	103%	79.8%	101%	98.4%	93.1%
COc1ccc(-n2nc(C)c3c(Nc4ccc(NC(=O)Nc5cc(C(F)(F)F)ccc5F)cc4)ncnc32)cc1	25%	24.1%	44.9%	16%	47.5%	25.3%	4.88% (active)	56.5%	38.4%	39.3%
CCn1c(Cc2ccccc2Nc2c(Cl)cccc2Cl)nnc1SCC(=O)NN1C(=O)/C(=C/c2cc(OC)c(O)c(OC)c2)SC1=S	30.7%	60.2%	54.8%	59.6%	70%	58.9%	37%	20.6%	19.1%	23.1%
Cc1cc(C)nc(SC2=C(Nc3cc(Cl)ccc3O)C(=O)N(Cc3ccccc3)C2=O)n1	97.6% [30 µM]	83.9% [30 µM]	91.6% [30 µM]	82.4% [30 µM]	23.8% [30 µM]	88.7% [30 µM]	99.7% [30 µM]	75.5% [30 µM]	22.1% [30 µM]	46.3% [30 µM]
O=C1NC(=Nc2ccc(O)cc2)S/C1=C\c1cccc(Cl)c1	109%	84.2%	82%	42.5%	97.3%	84.5%	70%	50.1%	27.1%	45.4%
O=c1c2c3c(sc2nc(N/N=C/c2cn(-c4ccccc4)nc2-c2ccc(Cl)cc2)n1Cc1ccccc1)CCCC3	103%	106%	127%	95.9%	129%	117%	98.9%	112%	109%	22%
C=CC(COC(c1ccccc1)(c1ccccc1)c1ccccc1)N(CC)CC (stereo not given)	85.8%	76.1%	58.3%	59.4%	79.8%	81.7%	67.1%	73.8%	59.3%	8.88% (active)
Cc1ccccc1COc1ccc(-c2onc(C)c2-c2ccc(Cl)cc2)cc1	37.1%	75.1%	68.3%	72.4%	84.3%	67%	48.7%	38.6%	38.2%	32.8%
N#Cc1c(-c2ccc(Cl)cc2)nc(N=Nc2c(O)[nH]c3ccc(Cl)cc23)nc1N1CCOCC1	98.1%	86.1%	97%	67.5%	120%	94.6%	85.2%	73.2%	111%	110%
COc1cc2c(cc1-c1c(C)noc1C)ncc1nc(C3CCCCC3)n([C@H](C)COC(F)F)c12	69%	44.3%	58.4%	13.6%	33.2%	33.1%	29.2%	-13.1% (active)	44.9%	47.6%
COc1ccc(S(=O)(=O)N2CCCCC2)cc1NC(=O)c1[nH]c(C)c2c1CCCCC2=O	19.6%	33.9%	34.9%	9.67% (active)	1.34% (active)	19.8%	11.4%	-19.2% (active)	42%	36.6%
O=C1/C(=C/c2ccc3c(c2)OCO3)SC(=S)N1CCc1ccc(O)cc1	100%	98.8%	92.1%	58.8%	81.3%	97.2%	81%	111%	56.7%	87.3%
O=C(Oc1cccnc1)c1ccsc1Nc1ccnc(C(F)(F)F)c1	72.6%	110%	55.2%	91.6%	94.8%	107%	72.7%	104%	23.7%	8.64% (active)
CCOC(=O)C(C)(C#N)C1C=CCCC1 (stereo not given)	96.5%	96.7%	95%	84%	83.2%	92.3%	75.1%	63.2%	84.6%	98%
COc1cc(/C=C/c2cc(O)c3cc(C(C)=O)c(=O)oc3c2)cc2c1O[C@]1(C)CC[C@@H](O)C(C)(C)[C@H]1C2	50.1%	59.3%	64.7%	-42.8% (active)	97.9%	40.9%	29.8%	-51.5% (active)	22.1%	-5.7% (active)
O=C(/C=C/c1cc(CN2CCOCC2)c(O)c2ncccc12)c1cc(CN2CCOCC2)c(O)c2ncccc12	20.7%	23.5%	26.1%	11.1%	22.1%	9.19% (active)	14.1%	32.4%	26.9%	31.1%
CC[C@@H](C(=O)[C@@H](C)[C@@H](O)[C@H](C)[C@@H]1O[C@@H]([C@@H](CC)C(=O)O)CC[C@@H]1C)[C@H]1OC2(C=C[C@@H](O)[C@]3(CC[C@@](C)([C@H]4CC[C@](O)(CC)[C@H](C)O4)O3)O2)[C@H](C)C[C@@H]1C (stereo not given in full)	-55.1% (active)	34.3%	16.1%	20.4%	29.7%	33.4%	18.2%	-79.2% (active)	0.899% (active)	-8.95% (active)
COc1ccc(/C=C(\C#N)C(=O)Nc2cccc(Nc3nc(SC)nc(-c4cccc([N+](=O)[O-])c4)c3C#N)c2)cc1OC	113%	88.2%	96.5%	88.3%	176%	93.8%	92.7%	102%	87.7%	93.1%
CCCN1CCN(c2ccc3nc(-c4ccc5nc(-c6ccc(OCC)cc6)[nH]c5c4)[nH]c3c2)CC1	78.9%	59.1%	61.2%	87.2%	69%	34.6%	49.3%	65.6%	-32.4% (active)	-0.259% (active)
CC(C)C1=C[C@@]23CC[C@@H]4[C@](C)(CCC[C@@]4(C)C(=O)N4CCCNCC4)[C@H]2C[C@@H]1[C@H]1C(=O)CCC(=O)[C@H]13	103%	95.2%	102%	79.2%	104%	92.1%	81.1%	97%	101%	96.5%
COc1cc(C2CC(=O)c3ccccc3N2)cc(OC)c1OC (stereo not given)	74.3%	103%	92%	92.4%	105%	102%	93.4%	83.7%	95.5%	97%
O=C(CN1C(=O)/C(=C/c2ccc(Cl)cc2)SC1=S)NCCCN1CCOCC1	111%	90.7%	94.7%	83.2%	117%	94.6%	89.4%	104%	105%	102%
